Reference: PubChem BioAssay (NCI)
The panel holds about 83,000 compounds, 20% with a hit somewhere; the sample as a whole holds those more often.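 Plates (96-well) were seeded with cells, treated with compound at one concentration, and incubated for 48 hours before percent growth was determined.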 Values without a mark were called inactive. The source made the active and inactive calls. Rule for the calls: active = growth percent below 10; inactive = the rest.

Experiments:
Assay in all cases: NCI-60 one-dose screen, 48 h (100 = growth as untreated, 0 = no growth, -100 = all killed)
Conditions in all cases: 10 µM
[1] = tested on: HCT-15 colon
[2] = tested on: HT29 colon
[3] = tested on: SNB-75 CNS
[4] = tested on: SNB-19 CNS
[5] = tested on: U251 CNS
[6] = tested on: PC-3 prostate
[7] = tested on: SK-MEL-5 melanoma
[8] = tested on: UACC-62 melanoma
[9] = tested on: LOX IMVI melanoma
[10] = tested on: SK-MEL-28 melanoma
[11] = tested on: SK-MEL-2 melanoma
[12] = tested on: EKVX NSCLC
[13] = tested on: SN12C renal
[14] = tested on: UO-31 renal
[15] = tested on: TK-10 renal
[16] = tested on: ACHN renal
[17] = tested on: CAKI-1 renal
[18] = tested on: A498 renal
[19] = tested on: MOLT-4 leukemia
[20] = tested on: CCRF-CEM leukemia

Row | SMILES | growth [1] [%] | growth [2] [%] | growth [3] | growth [4] | growth [5] [%] | growth [6] [%] | growth [7] | growth [8] | growth [9] | growth [10] | growth [11] [%] | growth [12] [%] | growth [13] [%] | growth [14] | growth [15] [%] | growth [16] | growth [17] [%] | growth [18] | growth [19] | growth [20] [%]
1 | CC(=O)C1CCC2C3CC=C4CC(SC(=N)N)CCC4(C)C3CCC12C (stereo not given) | 16.3 | 11 | 55.4% | 64.2% | 30.5 | 33 | 15.6% | 64.4% | -56% (active) | 61.5% | 32.3 | 55.2 | 47.1 | 63% | 66.8 | 54.4% | 62.7 | 78.3% | -5.72% (active) | 
2 | CC[C@@H](C(=O)[C@H](C)[C@H](O)[C@@H](C)[C@H]1O[C@H]([C@@H](CC)C(=O)O)CC[C@H]1C)C1O[C@]2(C=C[C@@H](O)[C@]3(CC[C@@](C)([C@H]4CC[C@](O)(CC)[C@H](C)O4)O3)O2)[C@H](C)C[C@@H]1C (stereo not given in full) | 25.7 | 26.1 | -12.7% (active) | -13.3% (active) | 14.2 | 27.5 | -99.2% (active) | -92.2% (active) | 29.3% | -93% (active) | 13.7 | 31.3 | 11.8 | 34.5% | 56.5 | 31.2% | 22.2 | -69.6% (active) | 17.3% | 
3 | C=CCN(CC=C)C(=O)[C@H](CC)[C@@H]1CC[C@@H](C)[C@@H]([C@H](C)[C@@H](O)[C@@H](C)C(=O)[C@H](CC)C2O[C@]3(C=CC(=O)[C@]4(CC[C@@](C)([C@H]5CC[C@](O)(CC)[C@H](C)O5)O4)O3)[C@H](C)C[C@@H]2C)O1 (stereo not given in full) | 11.5 | 16.7 | 38.7% | 23.8% | 30.5 | 14.7 | -12.3% (active) | 10.7% | 36.9% | 19.8% | 22.1 | 12.8 | 19.8 | 0.66% (active) | 35.5 | 5.47% (active) | 13.7 | 22.2% | 28.8% | 
4 | O=C(CCl)Oc1ccc(OC(=O)CCl)cc1 | 94.1 | 99.9 | 75.3% | 104% | 101 | 89.4 | 82.2% | 85% | 89.3% | 104% | 96.1 | 90.4 | 87.2 | 64.1% | 113 | 75.2% | 93.7 | 97.4% | 84.2% | 13.3
5 | C=CCn1c(SCC(=O)Nc2ccc(C(=O)/C=C/c3cc(OC)c(OC)c(OC)c3)cc2)nnc1-c1cc(-c2ccc(Cl)cc2)nc2ccccc12 | 59.5 | 74.7 | 68.8% | 84.1% | 86.3 | 71.7 | 91% | 84.2% | 75.5% | 100% | 103 | 86.4 | 86.8 | 57.1% | 113 | 86.1% | 67.2 | 80.6% | 52.6% | 
6 | CCn1c(SCCc2ccccc2)nnc1-c1nn(-c2ccc(Cl)cc2Cl)c(-c2ccc(Cl)cc2)c1C | 45.6 | 67.2 | 90.7% | 76.7% | 54.7 | 39.8 | 74.3% | 68.6% | 63.8% | 79.2% | 53.8 | 52.6 | 70.3 | 53.5% | 75.3 | 61% | 64.4 | 96.6% | 41.6% | 
